Measurements from PubChem BioAssay (EPA / NIEHS).
Records with an inconclusive call do not appear. Activity calls are given as the source filed them. Rule for the calls, unless noted: active = hit-call score of the fitted dose curve at least 0.9, where 1 is the maximum; inconclusive = response in the unintended direction; inactive = score below 0.9.

Experiments:
[1] = CEETOX_H295R_MTT_cell_viability: Viability Assessment in the CeeTox HT-H295R MTT Assay (AID 2283718; active = hit-call score of the fitted dose curve at least 0.9, where 1 is the maximum; inactive = score below 0.9;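 for AC50: curve fitted both ways so AC50 may mark viability loss or gain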)
How it was run: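 Human H295R adrenal cells, prestimulated 48 h with 10 uM forskolin, were exposed 48 h to chemicals in 0.1% DMSO. Viability was measured in the same wells by MTT (0.5 mg/ml, 4 h, 37 C), absorbance 570/650 nm, as percent of controls.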

[2] = ACEA_AR_agonist_AUC_viability: ACEA Biosciences xCELLigence Real-Time Cell Analysis on Androgen Receptor Agonism for Viability (AID 2283775);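 for AC50: viability read 80 hours after compound addition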
How it was run: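 Viability endpoint from xCELLigence impedance in 22Rv1 prostate cells at 80 h. Eight-point series, 100 uM maximum final.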

[3] = molecular target: Luciferin 4-monooxygenase (Photinus pyralis) (UniProt P08659); assay: CCTE_Simmons_QuantiLum_inhib_2: CCTE's Firefly Luciferase Inhibition Assay, Simmons Lab (AID 2283767);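 for AC50: potency for inhibitors that lower luciferase luminescence relative to DMSO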
How it was run: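 Eight-point titrations of each chemical, 5 nM–87.5 uM final in 0.5% DMSO, were run in three biological replicates against recombinant luciferase for 30 min at 37C. Bioluminescence signal loss, read on reagent injection, gave the inhibition endpoint.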

[4] = ACEA_AR_antagonist_AUC_viability: ACEA Biosciences xCELLigence Real-Time Cell Analysis on Androgen Receptor Antagonism for Viability (AID 2283776);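 note: area under impedance growth curve at 80 h after dosing as viability; hits lower the growth signal relative to DMSO meaning cytotoxicity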
How it was run: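 22Rv1 human prostate cancer cells were seeded on electrode plates, monitored overnight, then exposed to eight 1:4 dilutions from 100 uM final. Impedance-based growth kinetics at 80 h gave an AUC viability endpoint normalized to DMSO.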

[5] = STM_H9_OrnCyssISnorm_ratio: Stemina devTOX quickPredict H9 human embryonic stem cell (hESC)-based Assay for Ornithine (ORN):Cystine (CYSS) Ratio (AID 2283714)
How it was run: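 UPLC-HRMS of spent media: ORN/CYSS ratio of internal-standard-normalized percentages, DMSO (0.1%) baseline. Pluripotent H9 hESCs, 72h exposure, daily re-dosing with fresh media; last 24h media collected.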

[6] = Tanguay_ZF_120hpf_ActivityScore_legacy: (Legacy) Oregon State University Tanguay Lab 120 Hour Post-fertilization zebrafish Assay Score for Activity (AID 2283742)
How it was run: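 Dechorionated 5D embryos, one per well, static exposure 6–120 hpf, 28C, sealed and dark; final DMSO 0.64% (vol/vol). Brightfield binary scoring of mortality plus 18 endpoints; gain-of-signal fit versus DMSO baseline.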

[7] = molecular target: zebrafish Estrogen Receptor (ESR1), esr1 (gene 259252) (UniProt P57717); assay: ATG_zfER1_XSP1: Attagene TRANS-FACTORIAL Multi-Species (XSP1) HepG2 Assay for zebrafish Estrogen Receptor (ESR1) (AID 2283772)
Procedure: (§1) ATG_XSP1_multi-species_TRANS is a cell-based, multiplexed assay created by modifying the existing Attagene TRANS-FACTORIAL system to include a panel of nuclear receptors from some or all the following species: human (Homo sapiens), mouse (Mus musculus), frog (Xenopus laevis), zebrafish (Danio rerio), chicken (Gallus gallus), and turtle (Chrysemys picta). The ECOTOX-FACTORIAL format uses HepG2, a human liver cell line, with measurements taken at 24 hours after chemical dosing in a 24-well plate. Xsp1 included 3 nM 6-alpha-fluorotestosterone to partially stimulate the androgen receptor.ATG_zfER1_XSP1 is one of 29 assay components measured or calculated from the ATG_XSP1_multi-species_TRANS assay. It is designed to make measurements of mRNA induction, a form of inducible reporter, as detected with fluorescence intensity signals by Reverse transcription polymerase chain reaction (RT-PCR) and Capillary electrophoresis technology.The assay endpoint ATG_zfER1_XSP1 was analyzed in the positive analysis fitting direction relative to DMSO as the negative control and baseline of activity. […] Furthermore, this assay endpoint can be referred to as a primary readout, because this assay has produced multiple assay endpoints where this one serves a reporter gene function. […]

[8] = tested on: zebrafish Estrogen Receptor (ESR2B), gene 317733; assay: ATG_zfER2b_XSP1: Attagene TRANS-FACTORIAL Multi-Species (XSP1) HepG2 Assay for zebrafish Estrogen Receptor (ESR2B) (AID 2283773)
Procedure: as §1, with “receptor.ATG_zfER2b_XSP1” for “receptor.ATG_zfER1_XSP1”, “ATG_zfER2b_XSP1” for “ATG_zfER1_XSP1”

[9] = tested on: frog Estrogen Receptor (ESR2), gene 100174814; assay: ATG_frER2_XSP1: Attagene TRANS-FACTORIAL Multi-Species (XSP1) HepG2 Assay for frog Estrogen Receptor (ESR2) (AID 2283774)
How it was run: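 HepG2, transient MRTU transfection (GAL4-UAS reporters, exogenous NR-Gal4 chimeras); 24 h compound exposure; 3 nM 6α-fluorotestosterone co-added; total RNA → RT-PCR → 6-FAM primer extension → HpaI → CE. Positive direction vs DMSO.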

[10] = tested on: frog Estrogen Receptor (ESR1), gene 398734; assay: ATG_frER1_XSP1: Attagene TRANS-FACTORIAL Multi-Species (XSP1) HepG2 Assay for frog Estrogen Receptor (ESR1) (AID 2283777)
How it was run: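 Transient MRTU transfection, HepG2 (human liver); 24 h dosing, 3 nM 6α-fluorotestosterone co-added; RNA → RT-PCR → 6-FAM labeling → CE; upward activity vs DMSO.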

Chain of Luciferin 4-monooxygenase (Photinus pyralis) (P08659 whole entry, looked up): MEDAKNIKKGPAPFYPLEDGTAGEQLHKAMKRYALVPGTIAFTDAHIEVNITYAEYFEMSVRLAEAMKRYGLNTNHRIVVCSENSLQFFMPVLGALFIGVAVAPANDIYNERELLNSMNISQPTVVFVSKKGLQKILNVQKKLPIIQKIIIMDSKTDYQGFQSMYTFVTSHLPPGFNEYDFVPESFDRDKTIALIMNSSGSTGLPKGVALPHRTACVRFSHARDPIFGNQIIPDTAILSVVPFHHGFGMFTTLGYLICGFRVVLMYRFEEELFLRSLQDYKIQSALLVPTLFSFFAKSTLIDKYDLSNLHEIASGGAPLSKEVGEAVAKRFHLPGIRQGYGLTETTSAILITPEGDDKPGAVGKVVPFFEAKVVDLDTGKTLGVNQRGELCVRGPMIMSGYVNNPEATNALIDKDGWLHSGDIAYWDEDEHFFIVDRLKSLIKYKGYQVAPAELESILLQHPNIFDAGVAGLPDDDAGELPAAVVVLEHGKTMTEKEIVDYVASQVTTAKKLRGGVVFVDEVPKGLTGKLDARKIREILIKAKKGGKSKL
Chain of zebrafish Estrogen Receptor (ESR1), esr1 (gene 259252) (P57717 whole entry, looked up): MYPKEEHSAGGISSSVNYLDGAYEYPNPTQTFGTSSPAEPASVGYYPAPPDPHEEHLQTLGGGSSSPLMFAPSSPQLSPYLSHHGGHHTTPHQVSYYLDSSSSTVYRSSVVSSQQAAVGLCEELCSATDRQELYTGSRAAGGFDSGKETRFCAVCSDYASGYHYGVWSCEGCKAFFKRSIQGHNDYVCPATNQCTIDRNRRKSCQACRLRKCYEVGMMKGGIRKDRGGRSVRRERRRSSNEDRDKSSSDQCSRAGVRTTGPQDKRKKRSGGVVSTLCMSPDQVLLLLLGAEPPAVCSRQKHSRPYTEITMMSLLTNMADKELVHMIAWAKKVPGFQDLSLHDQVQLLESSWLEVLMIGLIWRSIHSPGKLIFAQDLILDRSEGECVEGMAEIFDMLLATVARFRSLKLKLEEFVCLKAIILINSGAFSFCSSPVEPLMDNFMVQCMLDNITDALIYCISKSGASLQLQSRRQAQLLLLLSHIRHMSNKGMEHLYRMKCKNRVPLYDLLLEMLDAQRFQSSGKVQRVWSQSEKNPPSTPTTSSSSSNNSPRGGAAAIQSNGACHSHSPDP

Q: With `c1ccc(CCCc2ccccn2)cc1` as the molecule, how does the outcome [1] read?
A: inactive

Q: What about the outcome [2] of the same molecule?
A: inactive

Q: Which outcome [1] does the source give for `CSc1nc(NC2CC2)nc(NC(C)(C)C)n1` here?
A: inactive

Q: And the outcome [3]?
A: inactive

Q: What about the outcome [2] of the same molecule?
A: inactive

Q: What about the outcome [4] of the same molecule?
A: inactive

Q: With `CN(C)c1ccc(O)c2c1C[C@H]1C[C@H]3[C@H](N(C)C)C(=O)C(C(N)=O)=C(O)[C@@]3(O)C(=O)C1=C2O` as the molecule, how does the outcome [3] read?
A: inactive

Q: With `CC(C)=CCCC(C)CC=O` (centres undefined) as the molecule, how does the outcome [3] read?
A: inactive

Q: And the outcome [2]?
A: inactive

Q: And the outcome [4]?
A: inactive

Q: Which results are given for `Cc1ccc(O)c(C(C)(C)C)c1`?
A: outcome [3]: inactive; outcome [2]: inactive; outcome [4]: inactive

Q: Which outcome [1] does the source give for `Nc1cc([N+](=O)[O-])ccc1Cl` here?
A: inactive

Q: Which results are given for `CCN(CC)CCOC(=O)c1ccc(N)cc1`?
A: outcome [5]: inactive; AC50 [2]: 20.5 µM (active); outcome [4]: inactive

Q: Which AC50 [3] does the source give for `O=Nc1ccc(Nc2ccccc2)cc1` here?
A: 53.8 µM (active)

Q: And the outcome [2]?
A: inactive

Q: And the outcome [4]?
A: inactive

Q: For `Cc1ccc2n[nH]nc2c1`, which outcome [1] is on record?
A: inactive

Q: For `COc1cc2ncnc(Nc3cccc(Cl)c3)c2cc1OC`, which outcome [1] is on record?
A: inactive

Q: What does the source list for `CC1CC(OC(=O)c2ccccc2O)CC(C)(C)C1` (centres undefined)?
A: outcome [1]: inactive; outcome [4]: inactive

Q: Which outcome [1] does the source give for `C=CC(C)(C)O` here?
A: inactive

Q: For `Nc1ccc(F)c([N+](=O)[O-])c1`, which outcome [1] is on record?
A: inactive

Q: Which AC50 [1] does the source give for `CC1COc2ccccc2N1C(=O)C(Cl)Cl` (centres undefined) here?
A: 4.9 µM (active)

Q: And the AC50 [2]?
A: 2.33 µM (active)

Q: And the AC50 [4]?
A: 4.63 µM (active)

Q: With `Cc1cccc(C)c1C` as the molecule, how does the outcome [1] read?
A: inactive

Q: With `CCCCc1ccc(N)cc1` as the molecule, how does the outcome [3] read?
A: inactive

Q: What about the outcome [2] of the same molecule?
A: inactive

Q: And the outcome [4]?
A: inactive

Q: With `CC(C)=CCCC(C)=CCCC(C)=CCO` as the molecule, how does the AC50 [1] read?
A: 54.2 µM (active)

Q: And the outcome [3]?
A: inactive

Q: Which outcome [1] does the source give for `C=CCOc1nc(OCC=C)nc(OCC=C)n1` here?
A: inactive

Q: Which outcome [1] does the source give for `NC(=O)Nc1ccc(Cl)cc1` here?
A: inactive

Q: What about the outcome [2] of the same molecule?
A: inactive

Q: With `CC1(C)[C@H](C(=O)OCc2cccc(Oc3ccccc3)c2)[C@@H]1C=C(Cl)Cl` as the molecule, how does the outcome [1] read?
A: inactive

Q: For `c1ccc2c(c1)c1cccc3ccc4cccc2c4c31`, which outcome [3] is on record?
A: inactive

Q: With `O=c1cc(-c2ccccc2)oc2cc(O)cc(O)c12` as the molecule, how does the outcome [1] read?
A: inactive

Q: What about the AC50 [3] of the same molecule?
A: 5.53 µM (active)

Q: And the outcome [4]?
A: inactive

Q: For `COc1cc(C(C)(C)C)c(O)c(C(C)(C)C)c1`, which outcome [3] is on record?
A: inactive

Q: And the outcome [2]?
A: inactive

Q: What about the outcome [4] of the same molecule?
A: inactive

Q: With `COc1ccc(O)cc1` as the molecule, how does the outcome [3] read?
A: inactive

Q: What about the outcome [2] of the same molecule?
A: inactive

Q: And the outcome [4]?
A: inactive

Q: With `CC(C)c1cccc(O)c1` as the molecule, how does the outcome [1] read?
A: inactive

Q: What about the outcome [3] of the same molecule?
A: inactive

Q: And the outcome [4]?
A: inactive

Q: Which outcome [1] does the source give for `O=C(O)C[C@H](O)C[C@H](O)/C=C/c1c(C2CC2)nc2ccccc2c1-c1ccc(F)cc1` here?
A: inactive

Q: With `Cc1ccc(C(C)C)cc1O` as the molecule, how does the outcome [1] read?
A: inactive

Q: And the outcome [3]?
A: inactive

Q: What about the outcome [2] of the same molecule?
A: inactive

Q: What about the outcome [4] of the same molecule?
A: inactive

Q: What does the source list for `O=C(O)c1ccc([N+](=O)[O-])cc1`?
A: outcome [1]: inactive; outcome [6]: inactive; outcome [2]: inactive

Q: For `C=CC(C)(O)CCC=C(C)CCC=C(C)C` (centres undefined), which outcome [2] is on record?
A: inactive

Q: What does the source list for `CCCCCCCCCCCCCCCC(=O)OC[C@H](O)[C@H]1OC(=O)C(O)=C1O`?
A: outcome [3]: inactive; outcome [2]: inactive; outcome [4]: inactive

Q: Which results are given for `CN(C)C(=N)N=C(N)N`?
A: outcome [7]: inactive; AC50 [8]: 100 µM (active)

Q: Which outcome [2] does the source give for `C=O` here?
A: inactive

Q: What about the outcome [4] of the same molecule?
A: inactive

Q: For `CCN(CC)c1ccc2c(-c3ccccc3C(=O)O)c3ccc(=[N+](CC)CC)cc-3oc2c1`, which AC50 [2] is on record?
A: 9.44 µM (active)

Q: And the outcome [4]?
A: inactive

Q: With `CCCCCCCCCCCCN` as the molecule, how does the outcome [2] read?
A: inactive

Q: With `NCCCN1CCOCC1` as the molecule, how does the outcome [2] read?
A: inactive

Q: What about the outcome [4] of the same molecule?
A: inactive

Q: For `CCCCCCCCC`, which outcome [2] is on record?
A: inactive

Q: Which outcome [3] does the source give for `O=C(Cl)c1cccc(C(=O)Cl)c1` here?
A: inactive

Q: And the AC50 [4]?
A: 8.27 µM (active)

Q: What does the source list for `NC(=O)NC1NC(=O)NC1=O` (centres undefined)?
A: outcome [2]: inactive; outcome [4]: inactive

Q: With `O=C1C(c2[nH]c3ccc(S(=O)(=O)O)cc3c2O)=Nc2ccc(S(=O)(=O)O)cc21` as the molecule, how does the outcome [2] read?
A: inactive

Q: For `CN(CCOc1ccc(CC2SC(=O)NC2=O)cc1)c1ccccn1` (centres undefined), which outcome [7] is on record?
A: inactive

Q: And the AC50 [8]?
A: 0.0787 µM (active)

Q: What about the outcome [9] of the same molecule?
A: inactive

Q: What about the AC50 [10] of the same molecule?
A: 0.0666 µM (active)

Q: For `CCCCC(CC)COC(=O)/C=C\C(=O)OCC(CC)CCCC` (centres undefined), which outcome [2] is on record?
A: inactive

Q: With `CCCCCCCCCCN` as the molecule, how does the outcome [2] read?
A: inactive

Q: What does the source list for `O=C(O)CCCCCCCC(=O)O`?
A: outcome [2]: inactive; outcome [4]: inactive

Q: Which outcome [2] does the source give for `Cc1ccc(S)cc1` here?
A: inactive

Q: For `CCCCC[Si](OCC)(OCC)OCC`, which outcome [2] is on record?
A: inactive

Q: What about the outcome [4] of the same molecule?
A: inactive

Q: For `COc1c(Cl)c(Cl)c(Cl)c(Cl)c1Cl`, which outcome [2] is on record?
A: inactive

Q: With `CC(C)(C)C(=O)c1ccccc1` as the molecule, how does the outcome [2] read?
A: inactive

Q: For `c1ccc2[nH]ccc2c1`, which outcome [3] is on record?
A: inactive

Q: And the outcome [2]?
A: inactive

Q: What about the outcome [4] of the same molecule?
A: inactive

Q: With `CCCCCCCCCC=O` as the molecule, how does the outcome [2] read?
A: inactive

Q: For `CCCOCC(C)O` (centres undefined), which outcome [2] is on record?
A: inactive

Q: With `CCC/C=C/C=O` as the molecule, how does the outcome [2] read?
A: inactive

Q: And the outcome [4]?
A: inactive

Q: For `CCN(CC)c1ccc(C(=C2C=CC(=[N+](CC)CC)C=C2)c2ccc(S(=O)(=O)O)cc2S(=O)(=O)[O-])cc1`, which outcome [2] is on record?
A: inactive

Q: Which outcome [2] does the source give for `CCCCCC(CO)CCC` (centres undefined) here?
A: inactive

Q: With `CCCCCCCCCCC(CO)CCCCCCCC` (centres undefined) as the molecule, how does the AC50 [2] read?
A: 9.96 µM (active)

Q: With `CCCCCCCCCCCCCOS(=O)(=O)O` as the molecule, how does the outcome [3] read?
A: inactive

Q: What about the outcome [4] of the same molecule?
A: inactive

Q: With `CC(=O)C=CC1=C(C)CCCC1(C)C` as the molecule, how does the outcome [2] read?
A: inactive

Q: Which results are given for `OCCN1CCNCC1`?
A: outcome [2]: inactive; outcome [4]: inactive

Q: With `CC(C)CCCCCCCOC(=O)c1ccc(C(=O)OCCCCCCCC(C)C)c(C(=O)OCCCCCCCC(C)C)c1` as the molecule, how does the outcome [2] read?
A: inactive

Q: And the outcome [4]?
A: inactive
